Screens as filed in PubChem BioAssay.
Shown are actives, neighbours in structure and some others; about 2.2% of the full set was active somewhere.
TLR4-MyD88 BLA = TLR4-MyD88 interaction inhibition in cells; inhibition, % at 8.4 µM; HeLa CL3-4 TLR4/MyD88 BLA complementation, FRET ratio; actives 0.18% (n = 200,000); in the data active = inhibition above about 25%;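 also: 0% = vehicle and 100% = reference inhibitor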
TMEM16A inh = mouse TMEM16A channel inhibition, primary screen; actives 1.2% (n = 310,000); AID 588511; normalized B-score (activity score, 25-100; higher = stronger inhibition) at 10 µM; HEK293 TMEM16A/YFP iodide influx fluorescence, ionomycin;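 active = ratio plate-corrected score three or more library SD toward inhibition, starting fluorescence score within five deviations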;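 also: score derived from kinetic fluorescence span divided by baseline fluorescence per well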
GRK2 inh = blocks RNA aptamer binding to human GRK2 | P25098 | bead flow cytometry, FAM-aptamer displacement from GRK2 | inhibition of aptamer binding, % at 10 µM | actives 0.59% (n = 330,000) | AID 488847;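 active = inhibition of aptamer binding above 40%, roughly 3 SD of noise, on plates passing a quality check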;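 also: median bead fluorescence of bound FAM aptamer so fluorescent compounds give negative values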
TLR9-MyD88 block = blocks human TLR9 binding to MyD88; Q9NR96+Q99836; actives 0.21% (n = 340,000); CHO BLA complementation TLR9-MyD88, CCF4 FRET ratio; inhibition, % at 4.98 µM;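 active = inhibition above the mean over all tested compounds plus 3 SD, cut at about 21% in these data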;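 also: 0% = DMSO only wells and 100% = clavulanate BLA inhibitor control wells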
ANO1 activ = activators or potentiators of mouse TMEM16A chloride channel; actives 0.3% (n = 340,000); B-score at 10 µM; HEK293 TMEM16A/YFP-H148Q/I152L, iodide quench fluorescence; hits give low values;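 active = fluorescence-ratio B-score plate-corrected deviation score at least 3 library SD below zero, with starting fluorescence score within 5 deviations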;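 also: channel opened by trigger with iodide after compound preincubation; score built on the fluorescence ratio of max minus min over baseline; more negative score means more quench and so TMEM16A activation or potentiation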
NOD2 RIPK2 PPI = NOD2-RIPK2 protein interaction inhibition | O43353 | inhibition, % at 4.98 µM | actives 0.38% (n = 360,000) | CHO BLA complementation NOD2-RIPK2, CCF4 ratio | AID 624267; in the data active = inhibition above about 21%;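 also: 0% = vehicle only and 100% = reference blocker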
TMEM16A reconf = reconfirmed blocker of mouse TMEM16A calcium-activated chloride channel; shares compounds with TMEM16A inh; HEK293 TMEM16A/YFP-H148Q, iodide quench fluorescence; ionomycin added to raise cell calcium; inhibition, % at 10 µM; actives 39% (n = 2,300);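 active = mean duplicate percent inhibition, scaled so buffer wells are 0 and the reference blocker 100, over three buffer SD above buffer mean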
HEK293 Ca mobil = counter-screen for TMEM16A inhibitors: effect on calcium mobilization | shares compounds with TMEM16A inh | TMEM16A/YFP HEK293, Fluo4 calcium mobilization | calcium response (% of ionomycin), % at 10 µM | actives 2% (n = 2,300);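 active = duplicate-averaged calcium signal over 20% of the ionomycin maximum, relative to buffer baseline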;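 also: each well's signal is peak minus trough fluorescence divided by its pre-addition baseline; 0% = buffer wells and 100% = ionomycin wells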
YFP-HEK293 quench = counter-screen for TMEM16A inhibitors: effect in parental YFP-HEK293 cells; shares compounds with TMEM16A inh; iodide YFP quench, ionomycin; YFP ratio F(max-min)/F0 at 10 µM; 2,300 tested, under 10 active;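 active = yellow fluorescent protein signal ratio exceeding the buffer control mean by over 5 SD of those controls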;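 also: ratio is mean of duplicate wells from kinetic YFP trace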
ClC-1 inh = blocks the rat ClC-1 voltage-dependent chloride channel; shares compounds with TMEM16A inh; CHO ClC-1-YFP, iodide influx fluorescence quench; iodide control reads 0, buffer control 100; 2,300 tested, under 10 active; ratio percent, % at 10 µM;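 active = duplicate-mean ratio percent above the mean of iodide-only control wells, which defines zero, plus 5 of their SD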;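 also: higher percent means stronger block of ClC-1 iodide influx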
Active calls of the source: *; i = inactive; · = no result given.

SMILES	TLR4-MyD88 BLA	TMEM16A inh	GRK2 inh	TLR9-MyD88 block	ANO1 activ	NOD2 RIPK2 PPI	TMEM16A reconf	HEK293 Ca mobil	YFP-HEK293 quench	ClC-1 inh
Cc1cc(OCC(=O)Nc2ccc(Br)cc2)cc2c1C(=O)CC(C)(C)O2	·	100*	1	·	i	-4	22%*	i	-0.78	-24
Cc1cc(C)c(S(=O)(=O)Nc2ccc3c4c(cccc24)CC3)c(C)c1	-14	100*	1	2	i	-1	i	i	-1.1	-10
O=C(CCCCCn1c(=O)[nH]c2ccsc2c1=O)NCc1ccc2c(c1)OCO2	-7	25*	0	-1	i	-4	i	i	-1.2	-7
CC(C)c1noc2ncc(C(=O)c3cc(Cl)cc(Cl)c3O)cc12	-1	25*	0	5	i	-10	32%*	i	-0.88	-4
COc1ccc(Br)cc1C(=O)Nc1cccc(-c2nnc(-c3ccco3)o2)c1	7	i	0	4	i	5	·	·	·	·
CN(C)c1ncc(S(=O)(=O)c2ccccc2)c(N)n1	8	i	0	4	i	-2	·	·	·	·
O=C1NC(=S)N/C1=C/c1cc([N+](=O)[O-])ccc1O	-1	i	2	-1	i	2	·	·	·	·
CO[C@@H]1CN(C)C(=O)c2ccc(NC(=O)c3ccccc3F)cc2OC[C@@H](C)N(CC2CCOCC2)C[C@@H]1C	·	·	·	·	·	1	·	·	·	·
O=c1cc(C(F)(F)F)[nH]c2ccc(OC(F)(F)F)cc12	·	100*	0	·	i	-4	43%*	i	-0.87	-21
COc1ccc(OCCSc2nc(C)nc3ccccc23)cc1	-5	25*	1	0	i	-7	58%*	i	-1.1	-13
CCC(Oc1ccccc1)C(=O)Nc1nnc(C(F)(F)F)s1 (centres undefined)	2	100*	3	2	i	0	20%*	i	-0.97	-20
CC[C@H]1C(Nc2ccccc2)C[C@@H]2CCN3C(=O)CC[C@H]1[C@H]23 (some centres undefined)	·	·	·	-4	i	-3	·	·	·	·
CCOC(=O)Cc1ccc(NC(=O)c2ccc(C(C)(C)C)cc2)cc1	0	100*	0	-2	i	2	32%*	i	-0.91	4
CCCCN(CCCC)c1nc(OC)nc(-n2nnc(C(C)=O)c2C)n1	-1	25*	2	6	i	-1	17%*	i	-1.1	-12
Cc1cc(=O)[nH]c2c1c(C)nn2-c1ccccc1	-5	i	0	-1	i	-9	·	·	·	·
Cc1nc2ccccn2c1-c1csc(NCc2ccco2)n1	10	25*	1	-2	i	-10	i	i	-0.96	-8
Cc1c(C(=O)OC(C)C)sc(NC(=O)C2CCCO2)c1C(=O)OC(C)C (centres undefined)	-12	i	0	-3	i	-4	·	·	·	·
CCOC(=O)C1=C(CSc2nc(CC)c(C)cc2C#N)OC(N)=C(C#N)C1c1ccccc1 (centres undefined)	-6	i	0	-3	i	0	·	·	·	·
Cc1nnc(NC(=O)c2ccc(Br)cc2)s1	-15	i	1	-7	i	-4	·	·	·	·
O=C(/C=C/c1ccc(OC(F)F)cc1)OCC(=O)N1CCc2ccccc21	·	i	2	3	i	-3	·	·	·	·
CSc1ccccc1C(=O)OCC(=O)Nc1cccnc1Cl	·	·	1	5	i	-1	·	·	·	·
COc1ccc(Cl)cc1NC(=O)C(C)N(C)Cc1ccc(C(F)(F)F)cc1 (centres undefined)	2	100*	3	3	i	-11	i	i	-0.83	-6
CCCc1nnc(SCC(=O)N(CC)CC)n1CC1CCCO1 (centres undefined)	-15	i	0	7	i	-6	·	·	·	·
CCc1nc2ccc(C(=O)N3CCCCC3)cn2c1N(C)CCCc1ccccc1	·	·	·	·	·	2	·	·	·	·
CC(C)Oc1cc(NC(=O)CS(=O)CC(=O)N(C)C)c(Cl)cc1Cl (centres undefined)	-15	i	0	-6	i	-1	·	·	·	·
SMILES	TLR4-MyD88 BLA	TMEM16A inh	GRK2 inh	TLR9-MyD88 block	ANO1 activ	NOD2 RIPK2 PPI	TMEM16A reconf	HEK293 Ca mobil	YFP-HEK293 quench	ClC-1 inh
C=CCNCc1cccn1-c1sc2c(c1C#N)CCCC2	1	25*	0	-1	i	-10	i	i	-0.76	-5
O=C1C(Cc2ccc(O)cc2)NC(=S)N1c1ccccc1 (centres undefined)	0	i	0	-6	i	-16	·	·	·	·
Cc1cc2ncn(-c3ncnc4sc5c(c34)CCC(C)C5)c2cc1C (centres undefined)	4	i	2	-9	i	0	·	·	·	·
CSc1nc(Cl)c(Cc2ccc(OC(C)C)cc2)c(N(C)C)n1	-1	i	3	-3	i	5	·	·	·	·
Cc1ccccc1-c1cnc2c(c1)C(=O)N([C@H](C)CO)C[C@@H](C)[C@H](CN(C)C(=O)c1ccncc1)O2	·	·	·	-5	·	-10	·	·	·	·
O=C(c1ccc2ccccc2c1)C1CCCN(S(=O)(=O)c2cccnc2)C1 (centres undefined)	-9	100*	0	6	i	8	18%*	i	-0.89	-16
CC(=O)c1ccc(C(=O)N2CCC(CO)(Cc3cccc(C(F)(F)F)c3)CC2)cc1	-5	100*	0	-6	i	10	i	i	-1.2	-6
O=C(Oc1ccc2ccccc2c1Cl)N1CCCCCC1	5	25*	0	-9	i	-10	i	i	-0.76	-14
CCN(C(=O)COC(=O)c1cnc(C)cn1)C1CCCCC1	3	100*	0	12	i	-7	i	i	-1.2	0
N#Cc1c(NC(=O)CN2CCN(C(=O)c3ccco3)CC2)sc2c1CCCCC2	4	25*	0	-3	i	3	i	i	-1.2	-18
O=C(Nc1ccccc1N1CCCCC1)c1ccccc1F	-12	25*	2	14	i	5	i	i	-0.91	-4
